F508del corr: F508del CFTR correction, initial screen, CFBE line, single point; CFBE cells, YFP halide quenching; stimulated with forskolin plus potentiator P3; % fluorescence drop versus neutral controls; activity (quench increase), % at 7.58 µM; 0.36% of 350,000 active; AID 720511, 2013;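 active = mean added fluorescence quench of at least 8% versus neutral control, with both replicates also reaching 8%; inconclusive = only one of the mean or replicate conditions met; inactive = mean below 8% and not both replicates reaching 8%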;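 also: cells transiently co-express mutant CFTR-F508del with the halide-sensitive YFP; corrector assay measuring rescue of mutant channel to the surface after 24 h compound exposure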
Wnt act: Wnt/beta-catenin pathway activators, primary screen, cell-based, plate reader, single point. Wnt/beta-catenin reporter cell assay, activator. 1.2% of 300,000 active. activation, % at 9.35 µM; in the data active = activation above about 30%, passing the limit was not always enough; inconclusive = no clear call, values can overlap the other calls;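 also: 0% = neutral control wells and 100% = positive control wells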
MITF TRPM1 HTS: activators of MITF-driven TRPM1 promoter reporter, primary screen, cell-based, SK-MEL-5, luciferase, single point. SK-MEL-5 TRPM1-promoter luciferase, 24 h; % of positive control, neutral wells = 0. activation, % at 12.5 µM. 0.75% of 300,000 active;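 active = mean activation of at least 80% with every replicate also reaching 80%; inconclusive = mean reaches 80% but some replicate falls short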;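 also: 0% = neutral control wells and 100% = parthenolide positive control wells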
Env fusion inh: inhibitors of HIV-1 Env-driven cell-cell fusion, primary screen, HeLa-JRFL effector, CEM21 target cells, luciferase | inhibition, % at 12.3 µM | 1.1% of 360,000 active;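 active = mean replicate inhibition score of at least 50 and every replicate individually at or above 50; inconclusive = only one of the two criteria met; inactive = mean below 50 and not all replicates reaching 50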;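 also: 0% = plate neutral controls and 100% = maraviroc near 300 nM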
GSIS activator: GLuc luminescence reporter in INS-1E cells, primary screen for activators of glucose-dependent secretion of insulin | INS-1E GLuc reporter insulin secretion, 2-3 h | activation, % at 16.6 µM | 0.61% of 370,000 active | AID 743287, 2014;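 active = lowest replicate activation of at least 40%, so every replicate reaches that level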;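 also: 0% = median of neutral control wells and 100% = median of IBMX positive control wells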
* marks the source's active call; other numbers are inactive results; ? = inconclusive; · = no result given; [ ] = another dose, or the depositor's remark. Hits are enriched below; roughly 2.7% of the tested compounds scored in any of these assays.

SMILES	F508del corr	Wnt act	MITF TRPM1 HTS	Env fusion inh	GSIS activator
C[C@H](CO)N1C[C@H](C)[C@H](CN(C)C(=O)C2CC2)Oc2ncc(C#CCc3ccccc3)cc2C1=O	-1	·	·	1[16.7 µM]	17
O=C(Nc1cccc([N+](=O)[O-])c1)N1CCCCCC1	0	3	-1	4	63*
C/C(=N/NC(=O)OC(C)(C)C)c1ccco1	3	?	41	1	-1
O=C1c2cccc3c(N4CCCCC4)ccc(c23)C(=O)N1CCO	·	53*	59	-382	·
CCCCC/C=C\C/C=C\C/C=C\CCCCC(=O)O	9.0*	-1	5	2	·
COc1ccc(C(=O)/C=C/Nc2cccc(C)n2)cc1OC	·	·	93*	·	·
C=CCNc1nc(Cl)nc(NCc2ccco2)n1	1	-1	·	-41	0
CN(C)CCCNC(=O)C[C@@H]1CC[C@H]2[C@H](COc3ccc(NC(=O)NC4CCCC4)cc3C(=O)N2C)O1	-3	·	·	-14[16.7 µM]	18
CS(=O)(=O)N(Cc1ccc(Cl)cc1)c1ccc(C(=O)NCCC2=CCCCC2)cc1	·	·	-4	85*	80*
COc1ccc(N=Nc2ccc(N)nc2N)cc1	3	41*	67	-147	-11
O=C(Nc1ccc2c(c1)[C@@H]1C[C@H](CC(=O)N3CCOCC3)O[C@H](CO)[C@@H]1O2)c1cccnc1	2	·	·	1[16.7 µM]	4
Cc1ccnc(NC(=O)c2ccc(Br)s2)c1	5	35*	50	-86	5
C[C@H]1CC=CCCNC(=O)[C@H](C)N(C)C(=O)c2ccccc2O1 (mixture of isomers)	·	·	·	·	-1
Cc1ccc2cc(NC(=O)c3ccccc3)ccc2n1	1	40*	49	-83	2
COc1ccc(NC(=O)Nc2ccc3c(c2)C(=O)N([C@H](C)CO)C[C@H](C)[C@H](CN(C)S(=O)(=O)c2cccs2)OCCCC[C@H](C)O3)cc1	2	·	·	11[16.7 µM]	-30
C/C=C/c1ccc2c(c1)O[C@H](CN(C)Cc1ccccn1)[C@@H](C)CN([C@H](C)CO)S2(=O)=O	-1	·	·	-16[16.7 µM]	3
CN1c2ccc(C#Cc3cccnc3)cc2[C@@H]2[C@@H](CCN2S(=O)(=O)c2cccc(F)c2)[C@H]1CO	-1	·	·	·	20
COc1ccc(C#Cc2ccc3c(c2)[C@H]2[C@H](CCN2C(=O)C2CCC2)[C@@H](CO)N3)cc1	3	·	·	21[16.7 µM]	-21
CCCC/C=C/[C@H](c1ccccc1)[C@H](CO)Cc1cccnc1	0	-5	0	1	104*
Cc1cccc(C(=O)NCCc2ccccc2)c1	-2	?	105*	-19	11
Cn1ccnc1SCC(=O)Nc1ccccc1	·	·	8	·	·
Cc1nonc1CN(C)C(=O)c1cc(COc2ccc(F)cc2Cl)on1	4	11	34	·	-16
COc1ccc2c3c(n(C)c2c1)[C@H](CO)N(C(=O)Nc1ccccc1F)CC31CCN(C(=O)c2ccccc2F)CC1	6	·	·	·	6
CCOc1ccc(C(=O)O/N=C(\N)c2ccccn2)cc1	8.2*	-4	·	63*	-2
COc1ccc(NC(=O)CCNC(=O)c2ccco2)cc1S(=O)(=O)N(C)C	-2	0	11	-32	2
SMILES	F508del corr	Wnt act	MITF TRPM1 HTS	Env fusion inh	GSIS activator
Cc1ccccc1C(=O)Nc1ccc(Br)cn1	·	·	96*	·	8
O=C(C[C@@H]1C=C[C@@H](NC(=O)Nc2cccc(F)c2)[C@@H](CO)O1)NCC1CC1	0	·	·	-2[16.7 µM]	16
CCC(C)NC(=O)C1CCCN(S(=O)(=O)c2ccc3c(c2)CC(C)N3C(=O)C2CC2)C1 (stereo not drawn)	-1	-1	-1	-8	-9
CC(C)C[C@H](CO)N(Cc1ccccc1)S(=O)(=O)N(Cc1ccccc1)[C@@H](CO)CC(C)C	1	-22	-25	109*	-57
OC1CCCN(c2c3c(nc4cc(-c5cccc(Cl)c5)nn24)CCC3)C1 (stereo not drawn)	·	·	9	·	14
C[C@H](CO)N1C[C@H](C)[C@H](CN(C)C(=O)Nc2cccc3ccccc23)Oc2ccc(NS(=O)(=O)c3cn(C)cn3)cc2CC1=O	-1	·	·	0[16.7 µM]	4
CCN(CC)c1ccc2nc3ccc(N)cc3[n+](-c3ccccc3)c2c1	5	-18	-93	72*	-75
CCCCN(C)CCCNC(=O)c1cc(=O)[nH]c2ccc(S(=O)(=O)N3CCCCC3C)cc12 (stereo not drawn)	2	-1	1	60*	-6
C[C@H]1CN([C@@H](C)CO)S(=O)(=O)c2ccc(C#CCN(C)C)cc2O[C@H]1CN(C)C(=O)C1CCC1	-3	·	·	-7[16.7 µM]	6
CO[C@H]1CN(C)C(=O)c2ccc(NS(=O)(=O)c3ccccc3C)cc2OC[C@@H](C)NC[C@H]1C	4	·	·	·	1
O=C(CSc1nnc(-c2ccc(Cl)cc2)o1)N1CCOCC1	3	10	97*	-4	-13
CCOC(=O)c1ccc(N/C=C/C(=O)c2ccccc2)cc1	-3	74*	65	-63	4
Cc1ccc(-c2cc(N)n3nc(-c4ccc(C)cc4)cc3n2)cc1	·	-2	12	·	·
COC(=O)c1ccc(C2C(Oc3ccc(OC)cc3)C(=O)N2CCc2ccc(F)cc2)cc1 (stereo not drawn)	·	·	-5	·	113*
COc1ccccc1/C=N/NC(=O)c1cc2c(OC)c(OC)ccc2[nH]1	9.3*	-1	-12	-139	-1
Cc1ccc(SCc2cc(=O)[nH]c(Nc3nc(C)c4cccc(C)c4n3)n2)cc1	·	·	2	-43	-11
CCN=c1scc(-c2ccc3c(c2)NC(=O)CO3)n1N=C1CCCC1	2	-3	-11	47	8
C[C@H](CO)N1C[C@H](C)[C@H](CN(C)S(=O)(=O)c2cn(C)cn2)Oc2ccc(NC(=O)c3ccncc3)cc2CC1=O	-2	·	·	28[16.7 µM]	3
c1ccc(-c2nnsc2Sc2ccccn2)cc1	0	36*	48	-17	4
CCOC(=O)c1cccc(-c2ccc(C=O)o2)c1	·	-2	25	-62	49*
CCC(C)Sc1cccc(-c2nc3cnccn3c2NC2CCCCC2)c1 (stereo not drawn)	-2	-8	-9	21	170*
COc1ccc(CC(=O)OCn2nnc3ccccc3c2=O)cc1OC	-4	-1	8	5	44*
CN1CCN(C(=O)C[C@H]2CC[C@H]3[C@@H](COc4ccc(NC(=O)C5CC5)cc4C(=O)N3C)O2)CC1	-1	·	·	-12[16.7 µM]	7
